Ten molecules from PubChem BioAssay can be followed below.

Several values for one entry are separate records, joined by “and”; a condition that tells them apart may be missing. Identical values can stand only once. The source holds several records for some structures; these can differ, active in one and inactive in another. Activity calls are given as the source filed them.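 How the source made its calls, unless noted: active means inhibition at or above 50% relative to wild type and mutant plate controls; inactive means inhibition below 50%.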

Assay [1] is described as follows: inhibitors of TNFa-induced NFkB p65 translocation, primary screen, imaging, HUVEC, MLSMR starter and 10KST1 sets (AID 438;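 active means inhibition above 20% together with a positive visual image hit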;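 further: compound added about 3h40 before a 20 min TNFalpha stimulation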;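 on inhibition: signal is the nuclear over cytoplasmic p65 intensity ratio per well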). The conditions noted are these: HUVEC TNFa-induced p65 nuclear translocation; cell count: measured here: nuclei count (cytotoxicity indicator), at 2.08 µM unless noted; inhibition: at 2 µM, stronger effect = higher value unless noted.
Assay [2] is described as follows: inhibitors of E-selectin induction by TNFa, primary screen, imaging, HUVEC, immunofluorescence, MLSMR starter and 10KST1 sets (AID 487;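 active means visually confirmed hit in the image check and inhibition above 20%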;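 on inhibition: signal is fraction of cell area covered by stained E-selectin grains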;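 on nuclei count: 100% = median nuclei count of all wells on the same plate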). Particulars: HUVEC TNFalpha-induced E-selectin immunofluorescence imaging, at 2 µM; inhibition: stronger effect = higher value; nuclei count: measured here: cell number, toxicity.
Assay [3] is described as follows: DUSP6 inhibitors restoring Erk phosphorylation by chemical complementation, primary imaging in DUSP6-transfected HeLa (AID 609;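 active means compounds giving at least 50% inhibition in the cell-based MKP-3 phosphatase rescue imaging test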;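 on inhibition: phospho-Erk level distribution per well compared with pooled transfected vehicle control wells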). Particulars: HeLa MKP-3 transfected, phospho-Erk imaging KS statistic, at 10 µM.
In assay [4] the target is Dual specificity protein phosphatase 6 (Homo sapiens) (UniProt Q16828). The assay is described as above. The conditions noted are these: HeLa MKP-3 transfected, phospho-Erk imaging KS statistic, at 10 µM, stronger effect = higher value.
Sequence of Dual specificity protein phosphatase 6 (Homo sapiens) (Q16828 whole entry, looked up): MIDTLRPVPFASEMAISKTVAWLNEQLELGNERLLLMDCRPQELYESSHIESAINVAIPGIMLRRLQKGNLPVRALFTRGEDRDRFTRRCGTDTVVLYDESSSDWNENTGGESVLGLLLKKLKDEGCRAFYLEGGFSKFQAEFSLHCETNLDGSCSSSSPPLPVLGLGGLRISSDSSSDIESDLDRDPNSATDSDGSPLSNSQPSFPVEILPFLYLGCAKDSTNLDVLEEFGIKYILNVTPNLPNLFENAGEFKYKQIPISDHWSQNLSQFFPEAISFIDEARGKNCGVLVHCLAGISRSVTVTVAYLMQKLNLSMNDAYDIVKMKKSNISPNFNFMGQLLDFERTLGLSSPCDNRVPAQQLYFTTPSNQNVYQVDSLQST
In assay [5] the target is Voltage-gated potassium channel subunit beta-2 (Rattus norvegicus) (UniProt P62483). Nature of the assay: KvBeta enzyme negative modulators, primary screen, biochemical, NADPH fluorescence (AID 622;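 active means fluorescence slope higher than the sample average by over 3 SD, cut at about -0.22 in these data, passing the limit was not always enough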;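 further: slope of raw intensity against log time taken from 70 to 1610 s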). The conditions noted are these: recombinant KvBeta, 4-cyanobenzaldehyde reduction, at 10 µM, stronger effect = higher value.
Sequence of Voltage-gated potassium channel subunit beta-2 (Rattus norvegicus) (P62483 whole entry, looked up): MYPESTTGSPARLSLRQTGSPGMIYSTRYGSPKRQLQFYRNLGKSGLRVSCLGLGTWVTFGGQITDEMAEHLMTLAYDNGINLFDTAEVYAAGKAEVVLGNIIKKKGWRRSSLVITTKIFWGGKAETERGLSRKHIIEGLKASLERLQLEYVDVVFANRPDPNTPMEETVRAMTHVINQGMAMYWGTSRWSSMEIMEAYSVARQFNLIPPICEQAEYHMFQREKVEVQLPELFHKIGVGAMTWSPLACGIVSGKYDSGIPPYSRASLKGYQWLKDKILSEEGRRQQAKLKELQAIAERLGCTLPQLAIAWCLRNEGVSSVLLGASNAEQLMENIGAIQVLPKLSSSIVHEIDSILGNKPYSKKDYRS
Assay [6] has the same target. Briefly: KvBeta positive modulators, primary screen, biochemical, NADPH fluorescence (AID 623;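 active means NADPH fluorescence slope more negative than the mean of all samples by about 3 SD, 99.7% confidence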;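 further: fluorescence intensity change per second fitted from 20 to 320 s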). Particulars: Recombinant KvBeta, NADPH fluorescence decrease slope, 10 min; at 10 µM; stronger effect = lower value.
The target in assay [7] is Alpha-2C adrenergic receptor (Homo sapiens) (UniProt P18825). Nature of the assay: modulators of alpha2C/GIRK thallium flux, primary screen, cell-based, HEK293 alpha2C/GIRK1/2 (AID 624;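 active means fluorescence slope after compound addition differing from the mean of all screened samples at 99.7% confidence, in either direction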;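 further: slope of fluorescence ratio to pre-addition baseline per second over 15 to 24 s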). Particulars: thallium flux BTC fluorescence, at 10 µM, actives lie on both sides.
Sequence of Alpha-2C adrenergic receptor (Homo sapiens) (P18825 whole entry, looked up): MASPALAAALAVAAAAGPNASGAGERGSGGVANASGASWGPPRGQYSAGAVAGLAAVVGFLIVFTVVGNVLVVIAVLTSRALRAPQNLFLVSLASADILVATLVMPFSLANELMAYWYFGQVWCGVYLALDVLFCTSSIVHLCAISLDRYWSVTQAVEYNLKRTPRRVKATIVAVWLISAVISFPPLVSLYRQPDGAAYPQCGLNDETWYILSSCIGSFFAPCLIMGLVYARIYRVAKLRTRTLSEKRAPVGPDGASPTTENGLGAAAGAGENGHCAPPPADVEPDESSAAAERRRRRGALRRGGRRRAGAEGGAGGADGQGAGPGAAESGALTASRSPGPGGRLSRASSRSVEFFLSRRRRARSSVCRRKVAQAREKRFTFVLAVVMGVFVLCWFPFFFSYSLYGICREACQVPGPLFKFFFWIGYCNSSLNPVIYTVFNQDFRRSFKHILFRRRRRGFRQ
Assay [8] can be described thus: inhibitors of larval lipid processing in zebrafish, primary screen, whole organism, PED6 fluorescence, gall bladder and intestine (AID 686;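 active means a full or partial loss of lipid-probe fluorescence in the fish gall bladder, intestine or both, judged by eye; inactive means no fluorescence loss, or compound toxic to the fish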;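 further: larvae 5 to 7 days old with five fish per well; signal comes from phospholipase A2 cleavage of quenched PED6 carried via bile; overnight exposure to compound and PED6 before scoring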). Particulars: Zebrafish larvae PED6 lipid processing, fluorescence scoring.
Assay [9] in a line: inhibitors of Chlamydomonas gravitaxis, primary screen, whole organism, Chlamydomonas reinhardtii, WT vs cilia-less mutant, absorbance, 96-well (AID 463189).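 Further: 0% = wild type cc124 cells in DMSO and 100% = ciliumless bld1 mutant cells.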 The conditions noted are these: OD600 absorbance, 2 days, at 10 µM, stronger effect = higher value.
A short description of assay [10]: inhibitors of Sendai virus-induced IRF3 signaling, primary screen, TLR/RLR signaling modifier project, cell-based, Sendai virus stimulus, luciferase, 10K MLSCN set (AID 602276;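 active means inhibition at or above 50% at 10 µM; inactive means inhibition below 50%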;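 further: firefly luciferase from ISG56 promoter only with Renilla not read in this screen; 0% = Sendai virus plus DMSO and 100% = medium plus DMSO without virus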). Particulars: HEK293 RL24 IRF3 luciferase reporter, at 10 µM, stronger effect = higher value. A general note: Reporter assays use an easily measured gene product as a stand-in for the process of interest.

Assay [11] is described as follows: inhibitors of poly I:C-induced TLR3 signaling, primary screen, cell-based, poly I:C stimulus, luciferase, 10K MLSCN set (AID 602277;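 active means inhibition of the reporter signal at or above 50%; inactive means inhibition below 50%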). Particulars: HEK293-TLR3 RL24 IRF3 luciferase reporter, at 10 µM, stronger effect = higher value.
Assay [12] is described as follows: inhibitors of mutant huntingtin aggregation, primary screen, imaging, exon1htt(103Q)mCFP cells, high-content imaging (AID 483;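 active means visual image review flags a hit and inhibition of aggregation exceeds 20%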;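 further: compound exposure lasted 3 days before fixation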;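 on nuclei count: percent of the per-plate median nuclei count of sample wells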). The conditions noted are these: exon1htt(103Q)mCFP cell line, aggregate imaging, at 2 µM; inhibition of aggregation: stronger effect = higher value; nuclei count: measured here: cell count, toxicity.
Where [13] appears, read: measured here: cell density z-score.
Setting [14] is: measured here: nuclear c-Myc green intensity z-score.
The mark [15] stands for this setting: measured here: nuclear pErk red intensity z-score, stronger effect = higher value.

In turn, `O=c1[nH]c2ccccc2n1C1CCN(CCCC(c2ccc(F)cc2)c2ccc(F)cc2)CC1` gave a cell count in assay [1] of 544. For the same molecule, the inhibition is -2.2% (inactive) in assay [1]; -26.6% (inactive) in [2]; 5.42% (inactive) in [4]; -5.72% (inactive) and -16.1% (inactive) in [9]; 18.5% (inactive) in assay [10]; 10.5% (inactive) in assay [11]. For the same molecule, the nuclei count in assay [2] amounted to 108%. Moreover, the z-score in [3] (setting [13]) was -0.698; in [3] (setting [14]) it was 0.151; in assay [3] (setting [15]), -0.248. For the same molecule, the fluorescence slope in assay [5] was -0.556 (inactive). Further, in [6], the NADPH fluorescence slope is -6.4e-05 (inactive). Also, the slope in [7] is 0.00493 (inactive). For the same molecule, the outcome in assay [8] was inactive.

Molecule `C[C@H]1OC[C@@H](C[N+](C)(C)C)O1` gave a cell count in assay [1] of 534. The inhibition in assay [1] was -2.2% (inactive); in [2], -83.7% (inactive); in assay [4], 16.8% (inactive); in assay [9] it was -2.33% (inactive) and 9.97% (inactive); in assay [10], 1.89% (inactive); in assay [11], 50.9% (active). For the same molecule, the inhibition of aggregation in assay [12] was 21% (inactive). Besides, the nuclei count amounted to 93.2% in assay [12] and 112% in [2]. Besides, the z-score in assay [3] (setting [13]) is 0.485; in assay [3] (setting [14]), 0.998; in assay [3] (setting [15]), -0.857. For the same molecule, the fluorescence slope in assay [5] was -0.458 (inactive). Moreover, the NADPH fluorescence slope in [6] was -5.9e-05 (inactive). In addition, in assay [7], the slope was 0.0176 (active). In addition, in [8], the molecule was called inactive.

The molecule `CN1C[C@H](CNC(=O)OCc2ccccc2)C[C@@H]2c3cccc4c3c(cn4C)C[C@H]21` displayed a cell count in assay [1] of 603. For the same molecule, the inhibition in [1] is 2.7% (inactive); in [2], -32.3% (inactive); in [4], 1.38% (inactive); in [9], 0.679% (inactive) and 168% (active); in [10], 1.55% (inactive); in assay [11], 23.4% (inactive). For the same molecule, in assay [12], the inhibition of aggregation is -59.5% (inactive). In addition, the nuclei count was found to be 111% in assay [12] and 110% in [2]. Besides, the z-score in assay [3] (setting [13]) is -0.59; in assay [3] (setting [14]), -0.701; in assay [3] (setting [15]), 1.38. Also, the fluorescence slope in assay [5] is -0.508 (inactive). The NADPH fluorescence slope in assay [6] is -3.6e-06 (inactive). The slope in [7] was 0.0041 (inactive). Further, in assay [8], the molecule was classed as inactive.

For the molecule `COc1ccc(OC)c(C(O)C(C)N)c1` (configuration not stated), the cell count in assay [1] worked out at 507. For the same molecule, the inhibition in assay [1] was -7.1% (inactive); in assay [2] it was -75.2% (inactive); in assay [4], 11.3% (inactive); in assay [9], 8.38% (inactive) and -0.435% (inactive); in [10] it was 4.62% (inactive); in [11], 34.8% (inactive). Moreover, in assay [12], the inhibition of aggregation was 7% (inactive). The figures for the nuclei count in assay [12] and in assay [2] were 57.3% and 108%, respectively. The z-score was -0.1 in assay [3] (setting [13]), 0.202 in assay [3] (setting [14]) and 1.18 in assay [3] (setting [15]). In addition, the fluorescence slope in assay [5] is -0.51 (inactive). Besides, in [6], the NADPH fluorescence slope is -2.7e-05 (inactive). Moreover, the slope in assay [7] is 0.0053 (inactive). Further, the result in assay [8] was inactive.

`CN1CCC(OC(=O)C2c3ccccc3Oc3ccccc32)CC1` came in with a cell count in assay [1] of 593. The inhibition in [1] was -3.3% (inactive); in [2] it was -38.4% (inactive); in assay [4], -3.5% (inactive); in assay [9] it was 11.4% (inactive); in assay [10], 7.89% (inactive); in assay [11] it was 12.3% (inactive). Also, the inhibition of aggregation in assay [12] was -33.4% (inactive). In addition, the nuclei count turned out to be 104% in assay [12] and 143% in assay [2]. For the same molecule, the z-score in [3] (setting [13]) is -1.82; in assay [3] (setting [14]), 0.811; in assay [3] (setting [15]), -0.439. Also, in assay [5], the fluorescence slope was -0.316 (inactive). The NADPH fluorescence slope in assay [6] is 1.2e-05 (inactive). In addition, the slope in assay [7] is 0.0042 (inactive). For the same molecule, in [8], the outcome was inactive.

On to `c1ccc2c(c1)[nH]c1cnccc12`, for which, in assay [1], the cell count is 584. The inhibition in [1] is -5.4% (inactive); in assay [2], -52.4% (inactive); in [4], -10.4% (inactive); in assay [9], 6.75% (inactive); in [10], 2.27% (inactive); in assay [11] it was 16.3% (inactive). The inhibition of aggregation in assay [12] is -8.3% (inactive). For the same molecule, the values for the nuclei count in assay [12] and in assay [2] were 86.9% and 113%, respectively. For the same molecule, the figures for the z-score in [3] (setting [13]), in assay [3] (setting [14]) and in assay [3] (setting [15]) were 0.863, -0.369 and 0.512, respectively. Besides, the fluorescence slope in assay [5] was -0.166 (active). Besides, the NADPH fluorescence slope in assay [6] is 2.2e-05 (inactive). The slope in [7] was 0.00469 (inactive). For the same molecule, in assay [8], the molecule was called inactive.

`CCCCCCn1c(O)c(C=NCCCn2ccnc2)c(=O)[nH]c1=O` gave a cell count in [1] of 654. Besides, the inhibition is -20.1% (inactive) in assay [1], 13.9% (inactive) in assay [2], 2.71% (inactive) in [4] and 13.6% (inactive) in assay [9]. This molecule returned a nuclei count in [2] of 134%. For the same molecule, the z-score in assay [3] (setting [13]) was 1.42; in assay [3] (setting [14]), -1.88; in assay [3] (setting [15]), -0.817. For the same molecule, the fluorescence slope in [5] is -0.5 (inactive). Besides, the NADPH fluorescence slope in assay [6] was -2e-06 (inactive). For the same molecule, the slope in [7] is 0.0065 (inactive). Moreover, in [8], the result was inactive.

On to `O=c1[nH]c(=O)n(-c2cccc(Cl)c2)c(O)c1C=NCCN1CCCCC1`, for which, in assay [1], the cell count was 506. In addition, the inhibition was 1.5% (inactive) in [1], -67.4% (inactive) in assay [2], 15% (inactive) in assay [4] and -0.905% (inactive) in assay [9]. The molecule further showed a nuclei count in [2] of 143%. Moreover, the z-score in assay [3] (setting [13]) is -0.817; in assay [3] (setting [14]), 1.06; in assay [3] (setting [15]), 1.7. Further, the fluorescence slope in [5] was -0.435 (inactive). In [6], the NADPH fluorescence slope was -5.4e-05 (inactive). In addition, the slope in assay [7] was 0.00582 (inactive). Further, the result in assay [8] was inactive.

Take `O=c1[nH]c(=O)n(CCc2ccccc2)c(O)c1C=NCCCn1ccnc1`: the cell count in assay [1] worked out at 364. Besides, the inhibition in assay [1] was -0.9% (inactive); in [2], -29% (inactive); in [4], -2.59% (inactive); in [9], 35.6% (inactive). Besides, the nuclei count in assay [2] amounted to 94.5%. Also, the z-score was -0.281 in assay [3] (setting [13]), -0.0547 in assay [3] (setting [14]) and 0.509 in assay [3] (setting [15]). The fluorescence slope in assay [5] was -0.581 (inactive). For the same molecule, in [6], the NADPH fluorescence slope is 1.1e-06 (inactive). The slope in [7] was 0.00497 (inactive). In addition, the call in assay [8] was inactive.

Consider `COc1cccc(-n2c(C)nc3ccccc3c2=O)c1`, for which, in assay [1], the cell count amounted to 554. The inhibition in assay [1] is 7.1% (inactive); in assay [2], -57.2% (inactive); in assay [4], 7.73% (inactive); in assay [9], -5.87% (inactive). In assay [2], this molecule came in with a nuclei count of 161%. Moreover, the z-score is 0.773 in assay [3] (setting [13]), 1.04 in assay [3] (setting [14]) and -1.15 in assay [3] (setting [15]). For the same molecule, in assay [5], the fluorescence slope is -0.353 (inactive). For the same molecule, the NADPH fluorescence slope in assay [6] was 2e-05 (inactive). Besides, the slope in assay [7] was 0.00545 (inactive). In assay [8], the call was inactive.

For orientation: inhibition means the relative decrease from the control value, in per cent.
